# Pf Dd2 inh = P. falciparum Dd2 growth inhibitors, primary screen, SYBR Green fluorescence, single dose replicates. AID 1159554, 2015. 72 h; stronger effect = lower value. hit rate 2.3% among 94,000. activity change, % at 10 µM; in the data active means activity change below about -80%; inconclusive means no clear call, values can overlap the other calls
# T cruzi growth-1 = T. cruzi intracellular proliferation inhibitors, primary screen, cell-based, beta-gal Tulahuen parasites, NIH3T3 host, luminescence; T. cruzi beta-gal in NIH3T3, GalScreen luminescence, 90 h; inhibition, % at 8.34 µM; hit rate 5.9% among 77,000;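 active means mean inhibition above about 93%, with at least 55% of replicates each passing it, limit read from the data, passing the limit was not always enough; inconclusive means only one of those two conditions holds; inactive means neither condition holds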
# C diff growth = C. difficile growth inhibitors, primary screen, HTS. Clostridium difficile clinical isolate growth, OD600, 24 h; stronger effect = lower value. growth activity, negative = inhibition, % at 16 µg/mL (by protocol). hit rate 0.25% among 86,000;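 active means mean growth activity at or below -80% and every replicate also at or below -80%; inconclusive means mean at or below -80% but some replicate above -80%; inactive means mean growth activity above -80%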;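 further: 0% = DMSO wells and -100% = levofloxacin 16 µg/mL wells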
# T cruzi growth-2 = T. cruzi intracellular proliferation inhibitors, confirmation, cell-based, NIH3T3 host, beta-gal parasite, luminescence, cherry-pick; inhibition, % at 8.35 µM; hit rate 72% among 5,600; shares compounds with T cruzi growth-1; T. cruzi beta-gal in NIH3T3, GalScreen luminescence, 90 h; AID 651739, 2012;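 active means mean replicate inhibition above about 95% and at least 55% of replicates individually reaching it, limit read from the data; inconclusive means only one of the two criteria is met; inactive means neither criterion is met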
# T cruzi growth-3 = inhibitors of intracellular T. cruzi replication, confirmation, NIH3T3 host cells, beta-gal parasites, cherry-pick, set 2 | inhibition, % at 2.09 µM | T. cruzi beta-gal in NIH3T3, GalScreen luminescence, 90 h | hit rate 21% among 5,600 | shares compounds with T cruzi growth-1;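 active means mean inhibition above about 95%, with at least 55% of replicates also reaching it, limit read from the data; inconclusive means meets just one of the two conditions; inactive means meets neither condition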;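 further: plate controls were neutral control median for no effect and positive control median for full effect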
# 3T3 cytotox = cytotoxicity in mouse NIH/3T3 fibroblasts, confirmation, cytotoxicity control for T. cruzi proliferation inhibitor project, cell-based, cherry-pick, single point; shares compounds with T cruzi growth-1; NIH/3T3 viability, CellTiter-Glo ATP luminescence, 90 h; cytotoxicity (signal decrease), % at 8.35 µM; hit rate 14% among 5,600; AID 651742, 2012;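 active means mean signal decrease across replicates above about 35% based on untreated-well scatter, with enough replicates individually passing, limit read from the data; inconclusive means no rule stated though some were filed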;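 further: 0% = median of neutral control wells and 100% = median of positive control wells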
# NIH3T3 tox 2 = NIH/3T3 fibroblast cytotoxicity, confirmation, cytotoxicity control, cell-based, cherry-pick, single point, set 2. hit rate 56% among 5,600. shares compounds with T cruzi growth-1. NIH/3T3 viability, CellTiter-Glo ATP luminescence, 90 h. inhibition, % at 24.9 µM. AID 651744, 2012;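 active means mean loss of cell viability signal at or above a set limit, and enough replicates individually reaching it; inconclusive means meets only the mean limit or only the replicate share; inactive means meets neither condition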;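 further: 0% = median of neutral control wells and 100% = median of positive control wells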
# The depositor's hits bear a star; u = inconclusive; x = no result given; ! = a repeat was not active. Shown are actives, neighbours in structure and some others; about 6.8% of the full set was active somewhere.
SMILES,Pf Dd2 inh,T cruzi growth-1,C diff growth,T cruzi growth-2,T cruzi growth-3,3T3 cytotox,NIH3T3 tox 2
C[C@H]1CCCCO[C@H](CN(C)C(=O)C2CCCCC2)[C@@H](C)CN([C@@H](C)CO)C(=O)c2cc(NC(=O)Nc3ccc(C(F)(F)F)cc3)ccc2O1,u,121.4*,-6.1,96.0*,110.5*,-4.1,31.2*
C[C@@H]1CCCCO[C@H](CN(C)S(=O)(=O)c2ccccc2)[C@@H](C)CN([C@H](C)CO)C(=O)c2cc(NC(=O)C3CCCCC3)ccc2O1,-54.4,-6.5,-6.1,x,x,x,x
C[C@H]1CN([C@@H](C)CO)C(=O)c2cc(C#Cc3ccccn3)cnc2O[C@@H]1CN(C)Cc1ccccc1,-42.5,121.1*!,1.5,106.9*,24.6,-3.7,-6.3
COc1ccc2c3c([nH]c2c1)[C@@H](CO)N(Cc1ccccc1)CC31CN(C)C1,-24.9,x,2.5,x,x,x,x
COc1ccc(NC(=O)Nc2ccc3c(c2)C(=O)N([C@@H](C)CO)C[C@H](C)[C@@H](CN(C)Cc2ccccc2)OCCCC[C@H](C)O3)cc1,-45.0,102.8*,-6.3,103.9*,81.2,-7.5,102.2*
O=C(C[C@@H]1C[C@H]2c3cc(NC(=O)CC4CC4)ccc3O[C@H]2[C@H](CO)O1)NCc1ccc(Cl)cc1,-56.6,2.4,x,x,x,x,x
COCCNC(=O)C[C@H]1C[C@@H]2c3cc(NS(=O)(=O)c4ccc(F)cc4)ccc3O[C@@H]2[C@H](CO)O1,0.7,-89.3,1.3,x,x,x,x
Cc1ccc(S(=O)(=O)N2CC[C@@H]3[C@H](CO)Nc4ccc(C#Cc5ccccc5F)cc4[C@@H]32)cc1,-3.7,84.9,55.2,x,x,x,x
C[C@@H]1CN([C@@H](C)CO)C(=O)c2cccc(NS(C)(=O)=O)c2O[C@H]1CN(C)Cc1ccc(C(F)(F)F)cc1,-22.9,47.2,1.7,x,x,x,x
C[C@@H]1CN([C@H](C)CO)S(=O)(=O)c2ccc(-c3ccccc3)cc2O[C@H]1CN(C)Cc1cccnc1,-63.4,91.9*,-5.1,87.2,88.7,59.1*,100.9*
COc1ccc(NC(=O)N(C)C[C@@H]2Oc3ccc(NC(=O)C4CCCCC4)cc3C(=O)N([C@@H](C)CO)C[C@@H]2C)cc1,57.1,23.2,1.5,x,x,x,x
CN(C)C(=O)c1cccc(-c2ccc(C3[C@H]4CNC[C@@H]3N4C(=O)Nc3cc(F)ccc3F)cc2)c1 (stereo partly drawn),24.2,x,-11.2,x,x,x,x
O=C([C@@H]1[C@@H](CO)[C@@H]2Cn3c(cccc3=O)[C@H]1N2C(=O)CC1CC1)N1CCc2ccccc2C1,5.4,x,3.6,x,x,x,x
CN(C)C(=O)c1ccc(-c2ccc([C@H]3[C@@H](CO)N4CCCCN(S(C)(=O)=O)C[C@@H]34)cc2)cc1,24.1,98.2*,-3.2,44.4,2.9,-1.1,5.2
CC(C)NC(=O)Nc1ccc2c(c1)C(=O)N([C@H](C)CO)C[C@@H](C)[C@@H](CN(C)S(=O)(=O)c1ccc(Cl)cc1)OCCCC[C@@H](C)O2,-65.0,98.0*,7.1,96.0*,13.2,3.4,24.0*
C[C@@H]1CN([C@H](C)CO)C(=O)c2cccc(NS(=O)(=O)c3ccc(Cl)cc3)c2O[C@H]1CN(C)C(=O)Nc1ccc(C(F)(F)F)cc1,0.5,-53.6,12.2,x,x,x,x
C[C@H](CO)N1C[C@H](C)[C@@H](CN(C)C(=O)CN(C)C)Oc2cc(C#Cc3cccnc3)ccc2S1(=O)=O,-48.8,18.2,6.1,x,x,x,x
CCCC#Cc1ccc2c(c1)O[C@@H](CN(C)C(=O)CC1CC1)[C@H](C)CN([C@H](C)CO)S2(=O)=O,-45.4,112.5*,-7.0,100.4*,-21.3,20.7,24.3*
COc1cc(CN2CC3(CN(C(C)=O)C3)c3c([nH]c4cc(OC)ccc34)[C@H]2CO)cc(OC)c1,-26.0,x,4.6,x,x,x,x
Cc1ccc(S(=O)(=O)Nc2ccc3c(c2)C(=O)N([C@@H](C)CO)C[C@@H](C)[C@@H](CN(C)S(=O)(=O)c2ccc(Cl)cc2)OCCCC[C@H](C)O3)cc1,-86.4*,132.5*,5.8,107.3*,108.9*,-35.9,2.1
COc1ccc(S(=O)(=O)N(C)C[C@@H]2Oc3cc(C#CC4CC4)ccc3S(=O)(=O)N([C@H](C)CO)C[C@H]2C)cc1,-71.0,105.6*,5.2,103.3*,66.8,37.5*,47.0*
Cc1ccc(S(=O)(=O)N(C)C[C@H]2OCCCC[C@@H](C)Oc3ccc(NC(=O)Nc4ccccc4)cc3C(=O)N([C@H](C)CO)C[C@H]2C)cc1,-86.6*,112.6*,0.7,109.2*,108.2*,-7.7,6.5
COc1ccc(-c2ccc([C@@H]3[C@@H](CO)N(C(=O)c4cccnc4)[C@H]3C#N)cc2)cc1,-26.5,96.2*,-1.7,63.5,-13.2,-18.3,11.3
CS(=O)(=O)N1[C@H](C#N)[C@@H](c2ccc(C#CC3CCCC3)cc2)[C@@H]1CO,-4.8,91.8,1.1,x,x,x,x
COC(=O)[C@@H]1[C@@H](CO)[C@@H]2Cn3c(ccc(-c4ccccc4F)c3=O)[C@@H]2N1C(=O)c1cnccn1,12.8,-2.4,-4.3,x,x,x,x
SMILES,Pf Dd2 inh,T cruzi growth-1,C diff growth,T cruzi growth-2,T cruzi growth-3,3T3 cytotox,NIH3T3 tox 2
CS(=O)(=O)N1[C@H](C#N)[C@@H](c2ccc(C#CC3CCCCC3)cc2)[C@@H]1CO,-30.5,89.4,-1.3,x,x,x,x
OC[C@@H]1[C@H](c2ccc(-c3ccc(F)cc3)cc2)[C@H]2CN(Cc3cccnc3)CCCCN12,-56.6,89.8,-0.1,x,x,x,x
C[C@H]1CN([C@@H](C)CO)C(=O)c2cc(NC(=O)c3ccncc3)ccc2O[C@@H]1CN(C)Cc1ccc(C(F)(F)F)cc1,7.2,74.9,0.1,x,x,x,x
C[C@@H]1CCCCO[C@@H](CN(C)Cc2ccccc2)[C@H](C)CN([C@H](C)CO)C(=O)c2cc(NC(=O)Nc3ccccc3)ccc2O1,-76.2,103.0*,x,105.9*,70.4,7.9,104.8*
C[C@@H]1CN([C@H](C)CO)C(=O)c2cc(C#Cc3ccccc3)cnc2O[C@@H]1CN(C)C(=O)c1ccccn1,-0.2,52.9,-2.3,x,x,x,x
O=C(C[C@@H]1CC[C@H]2[C@@H](COC[C@@H](O)CN2S(=O)(=O)c2cccc(Cl)c2)O1)Nc1ccc(-c2ccccc2)cc1,-3.3,110.0*,-8.1,100.9*,52.8,8.2,103.3*
COc1cccc(-c2ccc([C@H]3[C@H]4CN(C(=O)c5ccc6c(c5)OCO6)CCCCN4[C@H]3CO)cc2)c1,-46.8,75.7,5.5,x,x,x,x

# High-throughput results from PubChem.
